Results on 49 compounds are retold here after PubChem BioAssay AID504333 (National Center for Advancing Translational Sciences (NCATS), 2011).

Each structure is given as a SMILES string. About 16,000 (4.4%) of roughly 360,000 compounds were called active. Another 9% or so got no clear call; they are omitted. Many of the other results were omitted from the sample, so actives are more common in it than they were. Values without a mark were called inactive. Calls come from the whole dose curve; as a rule, active = well fitted inhibition curve with a large enough effect; inconclusive = small, poorly fitted or top-dose-only effect; inactive = no such curve, though single readings can be large or run the other way.
% is set by controls: 0 for no effect and ±100 for the full control effect; potency is the fitted concentration of half-maximal effect.

Sequence of Bromodomain adjacent to zinc finger domain protein 2B (Homo sapiens) (Q9UIF8 whole entry, looked up, the tested form may be a part): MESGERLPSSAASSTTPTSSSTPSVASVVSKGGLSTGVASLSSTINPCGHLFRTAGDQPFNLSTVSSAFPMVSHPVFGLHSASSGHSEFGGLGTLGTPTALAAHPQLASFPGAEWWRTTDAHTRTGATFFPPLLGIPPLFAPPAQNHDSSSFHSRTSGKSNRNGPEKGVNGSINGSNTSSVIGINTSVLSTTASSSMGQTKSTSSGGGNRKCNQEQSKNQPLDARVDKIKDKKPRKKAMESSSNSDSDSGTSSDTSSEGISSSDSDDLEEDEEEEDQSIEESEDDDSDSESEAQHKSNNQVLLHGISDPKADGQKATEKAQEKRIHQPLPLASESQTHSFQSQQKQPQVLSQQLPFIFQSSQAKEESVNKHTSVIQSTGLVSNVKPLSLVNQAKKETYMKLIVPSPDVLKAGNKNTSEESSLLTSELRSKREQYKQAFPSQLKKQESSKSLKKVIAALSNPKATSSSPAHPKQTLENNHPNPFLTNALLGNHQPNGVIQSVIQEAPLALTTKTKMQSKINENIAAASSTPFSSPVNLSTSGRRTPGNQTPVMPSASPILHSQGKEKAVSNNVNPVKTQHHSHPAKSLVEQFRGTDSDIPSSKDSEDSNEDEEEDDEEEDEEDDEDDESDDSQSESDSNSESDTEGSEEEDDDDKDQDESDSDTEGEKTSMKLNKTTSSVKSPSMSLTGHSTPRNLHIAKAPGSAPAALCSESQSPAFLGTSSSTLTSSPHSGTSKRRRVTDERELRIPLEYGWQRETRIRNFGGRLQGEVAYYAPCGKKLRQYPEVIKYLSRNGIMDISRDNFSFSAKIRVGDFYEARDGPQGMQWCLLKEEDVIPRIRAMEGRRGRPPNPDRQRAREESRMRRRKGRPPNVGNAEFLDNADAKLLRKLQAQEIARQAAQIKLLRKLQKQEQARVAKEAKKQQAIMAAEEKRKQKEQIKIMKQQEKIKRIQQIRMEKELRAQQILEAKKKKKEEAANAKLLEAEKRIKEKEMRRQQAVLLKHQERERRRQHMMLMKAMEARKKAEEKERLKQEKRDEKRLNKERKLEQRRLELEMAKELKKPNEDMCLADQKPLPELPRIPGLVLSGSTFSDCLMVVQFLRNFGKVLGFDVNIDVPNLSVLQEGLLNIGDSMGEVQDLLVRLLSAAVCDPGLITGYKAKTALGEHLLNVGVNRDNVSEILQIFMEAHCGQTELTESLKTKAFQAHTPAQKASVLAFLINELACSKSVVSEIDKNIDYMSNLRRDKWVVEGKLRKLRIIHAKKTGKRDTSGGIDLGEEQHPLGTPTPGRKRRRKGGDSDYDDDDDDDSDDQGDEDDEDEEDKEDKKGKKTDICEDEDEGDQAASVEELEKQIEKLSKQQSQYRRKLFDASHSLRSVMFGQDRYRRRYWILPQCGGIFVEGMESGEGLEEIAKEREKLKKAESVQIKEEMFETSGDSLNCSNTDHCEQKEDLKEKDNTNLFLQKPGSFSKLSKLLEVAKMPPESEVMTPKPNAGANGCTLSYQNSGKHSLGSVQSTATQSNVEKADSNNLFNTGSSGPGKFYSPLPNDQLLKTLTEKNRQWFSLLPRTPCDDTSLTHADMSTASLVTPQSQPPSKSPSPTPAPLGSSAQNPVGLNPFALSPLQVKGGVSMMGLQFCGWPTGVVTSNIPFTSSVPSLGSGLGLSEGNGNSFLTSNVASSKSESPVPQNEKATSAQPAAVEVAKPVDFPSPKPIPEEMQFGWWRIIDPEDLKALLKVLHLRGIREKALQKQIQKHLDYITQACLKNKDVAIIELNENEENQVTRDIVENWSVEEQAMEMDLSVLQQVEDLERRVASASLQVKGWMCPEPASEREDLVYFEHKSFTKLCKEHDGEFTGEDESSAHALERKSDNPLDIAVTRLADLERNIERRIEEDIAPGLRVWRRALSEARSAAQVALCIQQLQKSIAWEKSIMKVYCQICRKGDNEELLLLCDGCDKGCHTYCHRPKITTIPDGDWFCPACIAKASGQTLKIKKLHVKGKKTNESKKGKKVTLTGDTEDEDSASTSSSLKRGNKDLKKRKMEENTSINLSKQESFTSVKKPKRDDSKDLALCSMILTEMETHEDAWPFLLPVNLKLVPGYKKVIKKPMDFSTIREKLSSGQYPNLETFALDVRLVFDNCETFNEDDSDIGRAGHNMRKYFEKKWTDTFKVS

In this experiment the target is Bromodomain adjacent to zinc finger domain protein 2B (Homo sapiens) (UniProt Q9UIF8). The experiment in a line: qHTS Assay for Inhibitors of BAZ2B. Note: nearly all actives have a fitted effect of over 60% in size. The conditions noted are these: AlphaScreen BAZ2B-H3K14Ac peptide displacement; series mostly up to 114 µM; activity change, negative = inhibition: at the top concentration. The procedure, abridged:
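BAZ2B (50 nM) with biotin-H3(5-23)K14Ac peptide (50 nM) in PBS pH 7.4, 0.01% Tween-20, preformed 30 min, then compound 30 min at room temperature; top concentration 110uM. AlphaScreen streptavidin donor/nickel chelate acceptor beads (10 ug/mL final), 20 min dark, signal read.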
A general note: In qHTS, concentration-response curves come from the screen itself.
On to `COc1cc(Cl)ccc1Nc1ncc(C(=O)N2CCN(c3ccccc3OC)CC2)c2ccccc12`, for which the “activity change, negative = inhibition” value was -3.95%.

As for `Cc1ccc(N2CC(C(=O)Nc3ccc(N(C)C)cc3)CC2=O)cc1Cl` (centres undefined), the “activity change, negative = inhibition” value is -13%.

In the case of `Cc1cccc(NC(=O)c2ccc(F)c(S(=O)(=O)N(C)C3CCCCC3)c2)c1`, the “activity change, negative = inhibition” value was 0.102%.

With `Cc1ccc(NC(=O)c2oc3ccccc3c2NC(=O)Cc2cccs2)cc1`, the “activity change, negative = inhibition” value was -17.6%.

`COc1cc2ccccc2cc1C(=O)Nc1nc(C)c(C(C)=O)s1`: the “activity change, negative = inhibition” value was 6.28%.

As to `COc1ccc(/C=C/C(=O)N2CCCC2)cc1OC`, the “activity change, negative = inhibition” value is 2.76%.

For the compound `Cc1ccc(C)c(OCC(=O)Nc2sc3c(c2C#N)CCCC3)c1C`, the “activity change, negative = inhibition” value is 6.56%.

Take `C/C=C/c1ccc(OCCOc2ccc(C=O)cc2OC)c(OC)c1`: the “activity change, negative = inhibition” value was -0.85%.

`Cc1c(Cl)cccc1NC(=O)c1noc2c1CCCC2`: the “activity change, negative = inhibition” value was 30%.

Turning to `CCN(CC)c1ccc(/C=N/Nc2nc(C)cc(C)n2)c(O)c1`, the Potency is 25.1 µM (active).

As for `O=C(CCC1N=C2c3ccccc3N=C(SCc3ccccc3F)N2C1=O)NCCc1ccccc1` (centres undefined), the “activity change, negative = inhibition” value was -13.3%.

Regarding `COc1cccc(NC(=O)C(=O)NCC(c2ccc3c(c2)OCO3)N2CCN(C)CC2)c1` (centres undefined), the “activity change, negative = inhibition” value was 3.37%.

For the compound `Cc1cc(C)cc(OC(C)C(=O)Nc2nc3c(s2)CCCC3)c1` (centres undefined), the “activity change, negative = inhibition” value is -7.96%.

In the case of `COc1ccccc1NC(=O)CSc1oc(-c2ccco2)nc1S(=O)(=O)c1ccc(Br)cc1`, the “activity change, negative = inhibition” value is -18.6%.

As for `COc1ccc(-c2c3c(=O)n(C)c(=O)n(C)c3c3c(C)nc4ccccc4n23)cc1`, the “activity change, negative = inhibition” value is 4.79%.

For the compound `CC(C)(C)C1C/C(=C/c2ccco2)C(=O)/C(=C/c2ccco2)C1` (centres undefined), the Potency was 25.1 µM (active).

For the compound `COc1ccc(CCNC(=O)c2ccc(-n3c(C)cc4c3CCCC4)cc2)cc1OC`, the “activity change, negative = inhibition” value is -8.94%.

For `CCOc1c(CNCc2ccc(C(=O)O)cc2)cccc1OC`, the “activity change, negative = inhibition” value is -3.23%.

On to `Cc1cccc(Cc2c(C)nc3nc(SCc4ccccc4Cl)nn3c2C)c1`, for which the “activity change, negative = inhibition” value was 10.9%.

`CC(CCCc1ccccc1)NC(=O)c1nn(-c2ccc(Cl)cc2)nc1CO` (centres undefined): the “activity change, negative = inhibition” value was 19.6%.

Take `CC(C)(C)c1ccc(S(=O)(=O)Nc2ccc(O)c(Sc3nc4ccccc4s3)c2)cc1`: the “activity change, negative = inhibition” value was -36.8%.

In the case of `CS(=O)(=O)c1ccc2c(c1)SC1=NC(=O)/C(=C/c3ccco3)C(=N)N12`, the Potency is 50.1 µM (active).

For `O=C(CSc1nc2nccnc2c(=O)n1CCc1c[nH]c2ccccc12)Nc1ccccc1F`, the “activity change, negative = inhibition” value was 3.9%.

Take `COc1ccc(CCNC(=O)c2cc(=O)c3c(C)cc(C)cc3o2)cc1OC`: the “activity change, negative = inhibition” value was -3.78%.

For `Cc1cccc(NC(=O)c2cc3c(C)nn(-c4ccccc4)c3s2)c1`, the “activity change, negative = inhibition” value was 5.11%.

Regarding `COc1ccc(-c2cc(-c3nc(-c4cc(OC)c(OC)c(OC)c4)no3)[nH]n2)c(OC)c1`, the “activity change, negative = inhibition” value is -1.15%.

As for `CC(O)CN(Cc1ccc(Cl)cc1)CC(C)O` (centres undefined), the Potency was 56.2 µM (active).

Consider `O=C(COc1ccc(Cl)cc1Cl)N/N=C/c1ccccn1`, for which the “activity change, negative = inhibition” value was 16.5%.

`Cc1n[nH]c(=O)n1-c1ccc(Oc2ccccc2)cc1`: the “activity change, negative = inhibition” value was -3.69%.

Consider `COc1cc(C)ccc1OCCSc1nc2ccc(NC(=O)c3ccc(C)cc3)cc2s1`, for which the “activity change, negative = inhibition” value is -4.01%.

Take `Cn1c(SCc2ccc(F)cc2)nnc1-c1ccncc1`: the “activity change, negative = inhibition” value is 5.73%.

As for `CCn1c(=O)cc(OCC(=O)Nc2cc(Cl)c(OC)cc2OC)c2ccccc21`, the “activity change, negative = inhibition” value was -13.1%.

As for `OCc1cnc(SCc2ccc(F)cc2)n1Cc1ccc(F)cc1`, the “activity change, negative = inhibition” value was 1.23%.

Turning to `COc1ccc(C2C(C(C)=O)=C(O)C(=O)N2Cc2cccnc2)cc1` (centres undefined), the “activity change, negative = inhibition” value was -37.3%.

On to `CCN(CC)CCNc1ncnc2c1cnn2-c1cc(Cl)ccc1C`, for which the “activity change, negative = inhibition” value is 0.0312%.

In the case of `CCc1ccc(CNCc2c(C(=O)O)n(Cc3ccc(F)cc3Cl)c3cc(OC)ccc23)cc1`, the “activity change, negative = inhibition” value was -4.3%.

As to `CCOC(=O)c1cc2c(=O)n3ccccc3nc2n(Cc2ccco2)c1=NC(=O)c1ccc(F)cc1`, the “activity change, negative = inhibition” value is 3.83%.

As for `COc1ccc(NC(C)=O)cc1NC(=O)CN1CCN(c2ccc(F)cc2)CC1`, the “activity change, negative = inhibition” value is -18.2%.

On to `Cc1cc2c(cc1C)N(C(=O)CN1C(=O)c3ccccc3C1=O)C(C)(C)c1ssc(=S)c1-2`, for which the Potency was 8.91 µM (active).

Turning to `CCOc1cc(C(=O)NCCc2csc3nc(-c4ccc(C)cc4)nn23)cc(OCC)c1OCC`, the “activity change, negative = inhibition” value was 1.07%.

Consider `O=Cc1c(Nc2ccccc2Cl)nc2ccccn2c1=O`, for which the Potency was 50.1 µM (active).

On to `Fc1ccc(-c2ccc(CNCc3ccccn3)o2)cc1Cl`, for which the Potency was 31.6 µM (active).

`Oc1c(C=Nc2cccc3nsnc23)ccc2ccccc12`: the Potency is 50.1 µM (active).

For the compound `CC(C)(C)OC(=O)N1CCC(c2c(C(=O)NCCc3ccsc3)cnn2-c2ccc(F)cc2F)CC1`, the “activity change, negative = inhibition” value was -1.06% [at 57.1 µM].

On to `CCC(=O)N1CCc2cc(Br)cc(S(=O)(=O)CCC(=O)N3CCN(c4ccc(F)cc4)CC3)c21`, for which the “activity change, negative = inhibition” value was 3.17%.

As to `COc1cccc(NC(=O)Nc2ccc3c(c2)N(C)C(=O)c2ccccc2S3)c1`, the “activity change, negative = inhibition” value was -10.1%.

Turning to `CCc1ccc(NC(=O)CN2C(=O)CCSc3ccc(S(=O)(=O)N4CCCC4)cc32)cc1`, the “activity change, negative = inhibition” value was -4.59%.

As to `C/C(=C/c1ccccc1)C(=O)N1CCN(c2ccccc2)CC1`, the Potency was 56.2 µM (active).

Consider `Cc1ccc2nc(N3CCN(c4cccc(Cl)c4)CC3)c3nnnn3c2c1`, for which the “activity change, negative = inhibition” value is -7.42%.
